Only some compounds are listed: those with a hit (about 4.1% of all), similar ones and a draw of the others.
DAX1 inh-1 – NR0B1 (DAX1) inhibition | inhibition, % at 6.75 µM | HEK293 Gal4-DAX1 luciferase reporter, luminescence | hit rate 0.99% among 340,000 | P51843;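 active means inhibition above the mean over all tested compounds plus 3 SD, cut at about 4.2% in these data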;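 further: 0% = DAX1-transfected cells with DMSO and 100% = empty-vector control cells with DMSO; inhibition shows as a rise in luminescence from relieved DAX1 repression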
Target sequence (P51843 207-470 limits assumed): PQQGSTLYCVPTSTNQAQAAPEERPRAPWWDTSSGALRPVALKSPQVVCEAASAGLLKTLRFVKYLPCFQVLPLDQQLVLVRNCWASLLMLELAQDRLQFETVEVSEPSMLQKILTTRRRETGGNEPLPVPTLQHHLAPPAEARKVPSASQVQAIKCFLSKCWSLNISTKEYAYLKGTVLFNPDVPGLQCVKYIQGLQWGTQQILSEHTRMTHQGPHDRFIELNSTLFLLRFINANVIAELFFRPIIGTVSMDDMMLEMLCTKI
hgDAF12 agonist – activates the H. glycines DAF-12 receptor ligand-binding domain | HEK293 GAL4-hgDAF12 UAS-luciferase reporter, agonist luminescence; normalized to butyrate control | activation, % at 6.8 µM | hit rate 1.8% among 370,000;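 active means activation above a cutoff set at the mean of all screened compounds plus 3 SD, cut at about 10% in these data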;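 further: 0% = DMSO wells and 100% = sodium butyrate wells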
DAX1 inh-2 – DAX1 (NR0B1) inhibition, primary screen; HEK293T StAR-luciferase reporter, SF-1/DAX-1 repression relief; inhibition, % at 6.8 µM; hit rate 1.1% among 370,000; AID 652010;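 active means inhibition above the mean over all tested compounds plus 3 SD, cut at about 3.6% in these data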;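 further: 0% = DAX-1 cells with DMSO and 100% = cells lacking DAX-1 with DMSO; higher inhibition means more luminescence from relief of DAX-1 repression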
hcDAF12 agonist – H. contortus DAF-12 activation, primary screen; HEK293 hcDAF-12 lit1-tk-luc reporter, luminescence; 0% DMSO, 100% Δ7-dafachronic acid; activation, % at 6.8 µM; hit rate 1.4% among 370,000;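 active means activation above the mean of all tested compounds plus 3 SD, cut at about 5.5% in these data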;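 further: 100% = response to 3 µM Δ7-dafachronic acid high control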
ssDAF12 agonist – activators of S. stercoralis DAF-12 nuclear receptor. HEK293 ssDAF-12/GRIP1 lit1-tk-luc reporter, luminescence; % of 3 µM dafachronic acid response. activation, % at 6.8 µM. hit rate 1% among 370,000;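 active means activation above the mean over all tested compounds plus 3 SD, cut at about 0.9% in these data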;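 further: 0% = DMSO-only wells and 100% = 3 µM delta7-dafachronic acid wells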
* marks the source's active call; other numbers are inactive results; / = not tested or not shown.

SMILES | DAX1 inh-1 | hgDAF12 agonist | DAX1 inh-2 | hcDAF12 agonist | ssDAF12 agonist
COc1ccc(/C=C/C(=O)Nc2nonc2NC(C)=O)cc1 | 0.4 | 3.1 | 0.6 | -0.2 | -1.2
O=C(Cn1c(=O)cnc2ccccc21)NNC(=O)c1ccc(Cl)cc1 | 0.2 | 2.0 | 0.6 | 0.0 | -0.6
CN(C)c1ccc(C(C#N)c2ccc(Cl)cc2)nn1 (stereo not drawn) | 0.3 | 3.3 | -0.5 | -0.4 | -0.9
CC(C)(C)c1cc(NC(=O)C2CCCO2)no1 (stereo not drawn) | 1.0 | 7.6 | 1.5 | 1.8 | 1.4*
CCOc1ccccc1C=NN=Cc1ccccc1O | 6.8* | -1.1 | 0.3 | -0.2 | 1.1*
COc1cccc(NC(=O)CN(C)C(C)C(=O)Nc2ccc(C(C)=O)cc2)c1 (stereo not drawn) | 6.8* | -5.0 | -0.3 | -1.4 | -1.1
CCC(C(=O)NCCCN1CCN(C)CC1)n1nc(C)c2sc3ccccc3c2c1=O (stereo not drawn) | -0.2 | 0.1 | 0.1 | 0.3 | -0.6
CC1CCC2(CCC(=O)N2CCCOC(=O)NC(C)(C)C)CC1 (stereo not drawn) | / | -3.9 | -0.6 | -1.9 | -0.7
O=C(NCc1ccccc1CN1CCCC1)c1cc2cc(Cl)ccc2o1 | -0.2 | -1.5 | 3.0 | -1.6 | -1.1
Cc1ccc(-c2cc(C(=O)Nc3cc(C)ccc3O)no2)cc1 | 0.9 | 1.9 | -0.6 | 0.0 | -1.4
O=C(N=C1N(Cc2ccccc2)[C@@H](Cc2ccccc2)[C@]2(C=C3CCCCC3n3c(=O)n(-c4ccccc4)c(=O)n32)N1C(=O)OCc1ccccc1)c1ccccc1 (stereo partly drawn) | / | 1.3 | -0.1 | -0.6 | -0.9
O=C(NCCCc1ccccc1)[C@H](Cc1c[nH]c2ccccc12)NC1(C(=O)NCCc2c[nH]c3ccccc23)CCOCC1 | / | -4.2 | / | 0.6 | -0.5
O=C(Nc1cccc(Cl)c1)c1csc([C@H]2C[C@H](O)[C@@H](CO)O2)n1 | / | 10.6* | 2.7 | 4.8 | -0.1
Cc1ccc(C)c(NC(=S)NC2CC3CCC(C2)N3Cc2ccco2)c1 (stereo not drawn) | 0.6 | 1.5 | 0.2 | -0.3 | 1.6*
CC(C)c1ccc(C(=O)NN2C(=O)C3CCCCC3C2=O)cc1 (stereo not drawn) | 2.1 | 10.8* | 3.8* | 5.5 | -1.1
Cc1nnc(N2C(=O)C(O)=C(C(=O)c3ccco3)C2c2ccc(F)cc2)s1 (stereo not drawn) | -0.1 | 1.9 | -0.7 | -1.3 | -1.4
COc1ccc(OC)c(S(=O)(=O)N2CCCCC2C(=O)N2CCN(c3ccccc3F)CC2)c1 (stereo not drawn) | / | -3.0 | -0.7 | -2.6 | -2.1
CCOC(=O)Cc1csc(SCn2nnc3ccccc3c2=O)n1 | 1.1 | 1.2 | -0.3 | 1.4 | -1.3
Nc1ncnc2c1ncn2Cc1ccccc1 | 3.5 | 6.8 | -1.2 | -0.7 | -1.7
COC(=O)[C@@]1(Cc2ccc(F)cc2)[C@H]2c3cc(C(=O)N(C)C)n(CCN4CCOCC4)c3C[C@H]2CN1C(=O)c1ccccc1 | / | -0.1 | -0.5 | -1.8 | -1.1
CC(C)=NNc1ncnc2nc[nH]c12 | 6.3* | 4.7 | 3.6 | 0.2 | -0.3
CC1(C)C2CCC(CN)C1C2 (stereo not drawn) | 5.3* | 3.7 | 0.1 | -1.8 | -1.1
Cc1cc(NC(=O)CSc2nnc(Cc3ccccc3)o2)no1 | 5.1* | 0.2 | 0.0 | -0.6 | -0.7
CCNc1nc(NCC)nc(N/N=C(\C)c2ccc(OC)cc2)n1 | -2.0 | -0.7 | -1.0 | -1.3 | -1.3
O=C(CCS(=O)(=O)c1cc2c(cc1Br)CCN2C(=O)C1CC1)N1CCN(c2ccccn2)CC1 | / | 4.9 | -0.7 | -0.1 | -0.7
SMILES | DAX1 inh-1 | hgDAF12 agonist | DAX1 inh-2 | hcDAF12 agonist | ssDAF12 agonist
CCN(CC)c1ccc(/C=N/NC(=O)c2c[nH]c3ccccc23)cc1 | -0.7 | 5.3 | -0.8 | 5.9* | -1.1
CC(C)c1nc2ccccc2n1CC(O)COC1CCCCC1 (stereo not drawn) | 6.6* | -2.9 | 0.1 | -0.7 | -1.4
CCSc1nnc(N2C(=O)CC(c3ccsc3)C3=C2CC(C)(C)CC3=O)s1 (stereo not drawn) | 5.3* | -2.7 | 1.7 | -1.6 | -1.1
Brc1ccc(/C=N/Nc2nc3ccccc3o2)cc1 | 3.7 | 11.5* | 1.0 | 5.9* | 1.9*
CCOC(=O)CC1C(=O)NCCN1S(=O)(=O)c1cccc(C(F)(F)F)c1 (stereo not drawn) | -0.7 | 1.9 | 2.0 | 1.2 | -0.6
COC(=O)C1CN(Cc2ccc(F)cc2)CCS(=O)(=O)N1Cc1ccc(OC)cc1 (stereo not drawn) | / | 1.7 | 0.6 | 0.8 | -1.3
COc1ccc(C2=NN(C(C#N)c3ccc(OC)cc3)C(c3ccccc3)C2)cc1 (stereo not drawn) | 5.4* | 13.2* | 2.7 | 6.4* | -0.6
O=C(NCc1ccccn1)c1ccc(Cl)c(S(=O)(=O)N2CCCCC2)c1 | -0.3 | -5.4 | 0.1 | -2.6 | -0.3
COc1ccc(N(CC(=O)Nc2cccc([N+](=O)[O-])c2C)S(C)(=O)=O)cc1OC | -0.5 | -2.6 | -0.4 | 0.2 | -1.0
O=C(NC1CCCCC1)C(CCc1ccccc1)N1CCOCC1 (stereo not drawn) | / | 12.0* | 0.9 | 0.0 | -0.4
CC(=O)Nc1ccc(NC(=O)CSc2nnc(NC(=O)C3CC3)s2)cc1 | 6.5* | 1.6 | -4.3 | 1.7 | -0.7
O=C(N1CCOCC1)N1CCN(S(=O)(=O)c2ccc(Cl)cc2)C1 | 0.9 | -1.8 | 0.1 | 2.0 | 1.0*
NCC(c1ccco1)c1c[nH]c2ccccc12 (stereo not drawn) | -0.6 | -1.3 | 0.1 | 6.1* | 0.0
CCCC(=O)Nc1nnc(SCC(=O)Nc2ccc3c(c2)OCCO3)s1 | 0.3 | -1.9 | 0.2 | -2.2 | 1.5*
COC(=O)c1ccc2c(c1)NC(=O)C(N(CC(C)C)CC(C)C)S2 (stereo not drawn) | 5.1* | -2.5 | 0.3 | 0.4 | -1.1
O=C(CCSc1ccccc1Cl)Nc1cccc([N+](=O)[O-])c1 | 0.5 | 10.5* | 0.8 | 5.4 | -0.8
CCOC(=O)c1ccc(N/C=C\C(=O)c2cccc(OC)c2)cc1 | -2.0 | 0.3 | 0.7 | 3.6 | -0.9
CN[C@H]1C[C@H]2c3cc(-c4ccccc4C)ccc3CCN2C[C@H]1[C@H](C)O | / | 3.0 | -0.7 | 1.3 | -2.0
CCN(Cc1cn(CC2CCCCC2)nn1)S(=O)(=O)c1ccccc1Br | / | 2.0 | -0.3 | -2.6 | -1.0
O=C(NCCNCc1cccc(Cl)c1)c1ccco1 | 0.5 | 1.3 | 2.3 | -0.5 | 1.1*
CC1(C)CC(=O)C2=C(C1)OC(N)=C(C#N)C21C(=O)N2CCCc3cccc1c32 (stereo not drawn) | 0.1 | -0.8 | -0.6 | 0.0 | 1.0*
N/C(=N\OC(=O)c1cccs1)c1cccc([N+](=O)[O-])c1 | 0.7 | 5.8 | 0.6 | 1.7 | 0.4
CCc1cc2c(=O)c(-c3nc4ccccc4n3C)c(COCC(=O)O)oc2cc1O | -0.3 | 1.2 | 1.0 | 2.0 | 0.1
S=C(NN=C(c1ccccc1)c1ccccn1)N(Cc1ccccn1)Cc1ccccn1 | -5.4 | -8.6 | -6.8 | -3.6 | -2.2
C[C@H](c1ccccc1)N1C[C@@H](COCc2ccccc2)Oc2cc(N3CC[C@@H](O)C3)ccc2S1(=O)=O | / | 3.8 | 3.9* | -1.0 | -1.5
COc1ccc(CN2CCN(S(=O)(=O)c3ccccc3)CC2)cc1Br | 0.3 | -2.1 | 0.2 | -2.9 | 1.4*
COc1cccc(-c2cc(C(=O)Nc3ccccc3)c3ccccc3n2)c1 | / | -1.7 | -0.1 | 1.8 | -0.7

Compound activity from PubChem BioAssay.
